Here are results for 51 compounds from ChEMBL document CHEMBL3988442, “University of Dundee, Small-Polar-MMV Screening Library” (2021).

Molecules are shown by their SMILES. The whole screen tested about 48,000 compounds, of which about 13,000 (27%) showed an effect of 50% or more. The list shows a part of the results.

For the experiment, the system named is Wolbachia pipientis. The experiment is described as follows: Anti-Wolbachia Cell-Based Screen. The class given is functional. Set-up: scale not given: in the data most compounds retested in dose-response had high values. The following applies: 5 µM.
With `Nc1cc(O)nc(CCNC(=O)CC[C@@H]2CCCN3CCCC[C@H]23)n1`, the “Percent Effect” value is recorded as -22.38%.

As for `Cc1ccc(NC(=O)Cc2c(C)nc3c(c2C)c(=O)[nH]n3C)cc1F`, the “Percent Effect” value is on record as -4.371%.

As to `Cl.Cn1ccnc1CNC(=O)c1ccnc(C2CCNCC2)c1`, the “Percent Effect” value was 112.8%.

As to `COC(=O)c1ccc(N2CCN(C(=O)c3cnn(C)c3)C(C)C2)cc1` (stereo unspecified), the “Percent Effect” value is 5.538%.

Consider `CCOCC1CN(C(=O)c2ccco2)Cc2nn(C)cc21` (stereo unspecified), for which the “Percent Effect” value is given as 6.633%.

Turning to `C[C@@H](NCc1cccc(Cl)c1)c1onc(-c2ccc(F)cc2)c1C(=O)O.Cl`, the “Percent Effect” value turned out to be -9.594%.

For `COCCN(CCC#N)S(=O)(=O)c1cc(F)cc(F)c1`, the “Percent Effect” value was -7.872%.

For `CN(Cc1ccco1)Cc1ccccc1CNC(=O)c1ccncc1`, the “Percent Effect” value was 21.51%.

Regarding `CC(NCc1ccncc1)c1cc(F)ccc1N1CCN(C)CC1` (stereo unspecified), the “Percent Effect” value worked out at -0.924%.

`CC(=O)NCC(=O)N1Cc2nc(COCc3csc(C)n3)oc2C1`: the “Percent Effect” value is 5.619%.

Consider `CC(NC(=O)N1CCSC(C)(C)C1)c1noc(-c2ccccc2)n1` (stereo unspecified), for which the “Percent Effect” value was -9.511%.

Turning to `CNC(=O)C(C)(C)N1CCC[C@H]1C(=O)NCCN1CCCC1.Cl.Cl`, the “Percent Effect” value is on record as 7.406%.

Turning to `CC(C)n1cnnc1CN(C)Cc1ccc(CN(C)S(C)(=O)=O)o1`, the “Percent Effect” value is -6.062%.

Consider `CC(NC(=O)c1ccc2c(c1)OCC(=O)N2)c1ccccc1F` (stereo unspecified), for which the “Percent Effect” value is -1.956%.

Take `Cc1cc(C)n(CC2CCCN2Cc2cscn2)n1` (stereo unspecified): the “Percent Effect” value is reported as -19.73%.

With `CC(CC(=O)Nc1ccc(C(=O)N(C)C)c(Cl)c1)n1cccc1` (stereo unspecified), the “Percent Effect” value is -5.842%.

Consider `CN(C)C(=O)CN1C[C@H]2CCN(c3ncccn3)CC[C@H]2S1(=O)=O.O=C(O)C(F)(F)F`, for which the “Percent Effect” value is recorded as -3.991%.

For the compound `Cl.Cl.O=C(NCc1cncc2c1CCN(CC1CCOC1)C2)c1ccco1` (stereo unspecified), the “Percent Effect” value is reported as 105%.

As to `Cc1nc(C)n(C2CCCN(C(=O)c3nc(C)n4ccccc34)C2)n1` (stereo unspecified), the “Percent Effect” value is -12.32%.

Regarding `Cc1ccc2c(C)c(C(=O)NCc3csc(N)n3)oc2c1`, the “Percent Effect” value turned out to be 24.68%.

Consider `COCCN1CCN(S(=O)(=O)c2ccccc2)Cc2cccnc21.O=C(O)C(F)(F)F`, for which the “Percent Effect” value came out at 100.4%.

On to `O=C(CCNC(=O)c1ccccc1F)NCCNc1cccnc1`, for which the “Percent Effect” value is recorded as 5.027%.

Regarding `O=S(=O)(c1ccc(F)c(F)c1)n1cc(Cl)cn1`, the “Percent Effect” value was determined as 96.85%.

As to `Cc1cnn(CC2CCCN2Cc2nnc(-c3ccccc3)o2)c1` (stereo unspecified), the “Percent Effect” value stood at 97.7%.

On to `Brc1ccc(CNCc2nnc3n2CCCCC3)s1.Cl`, for which the “Percent Effect” value was determined as -9.966%.

`Cc1cnn(CC2CCCN2C(=O)c2cccc(F)c2F)c1` (stereo unspecified): the “Percent Effect” value is listed as 121.1%.

Regarding `O=C(c1cc(C2CC2)[nH]n1)N1CCN(Cc2ccncc2)CC1`, the “Percent Effect” value is recorded as 106.7%.

In the case of `O=C(Cc1cccs1)N1CCOCC1c1ccccc1` (stereo unspecified), the “Percent Effect” value was -1.023%.

In the case of `COCC(O)CN1CCC(=O)N(Cc2ccco2)Cc2ccccc21` (stereo unspecified), the “Percent Effect” value is 86.65%.

Turning to `CNc1cc(C)nc(C2COCCN2Cc2csc(C)n2)n1` (stereo unspecified), the “Percent Effect” value is on record as 118.8%.

On to `Cc1ccc(C(=O)N2CCSCC2)cc1NC(=O)NCC1CCC1`, for which the “Percent Effect” value is -32.66%.

With `CN(C)c1ccc(C(=O)N2Cc3cnc(C(C)(C)C)nc3C2)cc1`, the “Percent Effect” value turned out to be 19.06%.

On to `Cc1nc(C)n(C2CCCN(C(=O)c3cccc4[nH]ncc34)C2)n1` (stereo unspecified), for which the “Percent Effect” value is 0.6187%.

In the case of `CN1CC2(CCCCN2C(=O)c2ccsc2)CC1=O` (stereo unspecified), the “Percent Effect” value worked out at 106.9%.

In the case of `COC(=O)c1cccc(CNC(=O)CCC(F)(F)F)c1`, the “Percent Effect” value is -15.88%.

On to `CC(=O)N1CCC(C)(c2cc(C(=O)NCC3CC3)nc(C)n2)CC1`, for which the “Percent Effect” value came to 107.8%.

In the case of `Cc1cccc(OCCC(=O)N2CCCN(C(N)=O)CC2)c1C`, the “Percent Effect” value is recorded as -12.46%.

In the case of `CCc1nc(C)c(-c2nccn2CC2CCCCO2)[nH]1` (stereo unspecified), the “Percent Effect” value is listed as -5.573%.

As for `Cc1nc(CNCC2CCCN2c2cccnn2)cs1` (stereo unspecified), the “Percent Effect” value is recorded as -2.276%.

For the compound `CSC(C)(C)CNC(=O)NC1CCN(C)CC1`, the “Percent Effect” value is -3.442%.

As for `O=C(c1cnc(NCCC2CCCO2)c(Cl)c1)N1CCOCC1` (stereo unspecified), the “Percent Effect” value was -6.598%.

For `O=C(c1cnccn1)N1CCC(Oc2ncccc2Cl)CC1`, the “Percent Effect” value was 33.47%.

Regarding `Cc1nc(CN2CCN(C(=O)c3c(C)noc3C)CC2)cs1`, the “Percent Effect” value was -5.34%.

Consider `CCC(C)NC(=O)Cc1c(C)nc2c(c1C)c(=O)[nH]n2C` (stereo unspecified), for which the “Percent Effect” value is listed as -5.261%.

With `O=C1CN(CC2CC2)Cc2nc(NCCc3ccccn3)sc21`, the “Percent Effect” value is 91.68%.

Regarding `Cc1noc(NC(=O)c2ccc(C)c(F)c2)n1`, the “Percent Effect” value is given as 6.644%.

As for `CNC(=O)C(CC(C)C)NC(=O)c1cccc(-c2nc(C)cs2)c1` (stereo unspecified), the “Percent Effect” value is 8.267%.

As to `COCc1cc(NCCc2ccc(F)cc2)n2nccc2n1`, the “Percent Effect” value came to -0.9559%.

With `Cn1cc(C2CC(=O)NC23CCN(C(=O)C2CC=CC2)CC3)cn1` (stereo unspecified), the “Percent Effect” value is on record as 98.1%.

Regarding `O=C(C1CCCCN1Cc1nc(-c2ccco2)no1)N1CCCC1` (stereo unspecified), the “Percent Effect” value was determined as -6.382%.

As for `CNC(=O)c1n[nH]c2c1C(c1cccc3c1OC(C)(C)C3)CC(=O)N2` (stereo unspecified), the “Percent Effect” value amounted to 27.3%.
